Reference: PubChem BioAssay
Activity calls are given as the source filed them.

Key:
[1] = binders of probe aFSTL3 on microarray, primary screen, stem cell growth factor project, biochemical, small-molecule microarray, fluorescence 635/667 (AID 1064); conditions: higher = more signal;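 further: measures binding of the biotinylated anti-FSTL3 antibody to printed compounds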
[2] = binders from COS7 lysate, DM2A8 probe, primary screen, torsin A project, cell lysate, small-molecule microarray, fluorescence 635/667 (AID 1065); conditions: higher = more signal, COS7 lysate expressing mutant human TOR1A
[3] = binders of probe aFGF2 on microarray, primary screen, stem cell growth factor project, biochemical, small-molecule microarray, fluorescence 635/667 (AID 1067); conditions: higher = more signal;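 further: measures binding of biotinylated aFGF2 protein to printed compounds on slides; z-score merges feature fluorescence and signal-to-noise across triplicate slides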
[4] = binders of probe aFGF10 on microarray, primary screen, stem cell growth factor project, biochemical, small-molecule microarray, fluorescence 635/667 (AID 1071); conditions: higher = more signal;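 further: score merges 667 nm spot intensity and signal to noise from triplicate slides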
[5] = molecular target: Neurogenic locus notch homolog protein 2 (Homo sapiens) (UniProt Q04721); assay: Notch2 binders on small-molecule microarrays, primary screen, biochemical, small-molecule microarray, 635 nm fluorescence, stem cell growth factors (AID 1073); conditions: Notch2 binding, higher = more signal
[6] = molecular target: Pro-neuregulin-1, membrane-bound isoform (Homo sapiens) (UniProt Q02297); assay: NRG1 binders on small-molecule microarrays, primary screen, psychiatric disease protein project, biochemical, small-molecule microarray, fluorescence 635/667 (AID 1075); conditions: NRG1 binding, 635 nm fluorescence, higher = more signal;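 further: score combines 667 nm spot fluorescence with signal to noise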
[7] = system: Neuregulin-1 EGF-like domain; assay: binders of neuregulin-1 EGF-like domain, primary screen, biochemical, small-molecule microarray, 635 nm fluorescence (AID 1081); conditions: small-molecule microarray binding, higher = more signal;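 further: binding of the protein to compounds printed on small-molecule microarray slides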
[8] = FRG1 promoter luciferase signal modulators, primary screen, FRG1 inhibition for FSHD, cell-based, C2C12 myotubes, firefly/Renilla luciferase, luminescence (AID 1084); conditions: higher = more signal, called active from +8 up or from −8 down
[9] = binders of probe aFST on microarray, primary screen, stem cell growth factor project, biochemical, small-molecule microarray, fluorescence 635/667 (AID 1086); conditions: higher = more signal;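 further: score merges 667 nm fluorescence with signal-to-noise of each printed compound spot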
[10] = binders of probe aHhip on microarray, primary screen, stem cell growth factor project, biochemical, small-molecule microarray, fluorescence 635/667 (AID 1087); conditions: higher = more signal;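 further: score merges spot fluorescence at 667nm with spot signal to noise ratio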
[11] = system: PRMT1 (protein arginine N-methyltransferase 1); assay: PRMT1 binders on small-molecule microarrays, primary screen, biochemical, small-molecule microarray, 635 nm fluorescence (AID 1088); conditions: small-molecule microarray binding, higher = more signal;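 further: binding of Prmt1 protein to compounds spotted on small-molecule microarray slides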
[12] = yeast growth modulation, basal conditions, primary screen, YJM789 clinical isolate, OD600, 24 h (AID 1089);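 further: growth of clinical yeast isolate S. cerevisiae YJM 789 seeded 1000 cells per well; test concentration not given here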; conditions: S. cerevisiae YJM789 growth, higher = more signal, called active from +8 up or from −8 down
[13] = fission yeast growth modulation, primary screen, strain 972, OD600, 24 h, no modulator (AID 1090);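 further: basal condition with compound alone and no growth modifier present; test concentration not given here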; conditions: S. pombe 972 growth, higher = more signal, called active from +8 up or from −8 down
[14] = S. cerevisiae growth modulation with rapamycin, primary screen, strain BY4716, OD600, 96 h (AID 1091); conditions: higher = more signal, called active from +8 up or from −8 down; further: test concentration not given here
[15] = molecular target: Torsin-1A-interacting protein 2 (Homo sapiens) (UniProt Q8NFQ8); assay: LULL1 binders on small-molecule microarray, primary screen, cell lysate, human LULL1 lysate, 635/667 nm fluorescence (AID 1092); conditions: hLULL1 lysate binding, 635 nm fluorescence, higher = more signal;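 further: probe is lysate of COS7 cells overexpressing human LULL1; score merges per-feature 667 nm fluorescence with signal-to-noise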
[16] = E. coli growth modulation, two-sided OD650, primary screen, E. coli filamentation project, strain DRC41, 24 h (AID 1093); conditions: OD650, 24 h, higher = more signal, called active from +8 up or from −8 down;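 further: MC1000 strain lacking acrAB efflux and sulA so SOS filamentation is blocked; test concentration not given here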
[17] = small-molecule microarray binders of probe aLefty2, primary screen, biochemical, biotinylated probe, 635/667 nm fluorescence (AID 1094); conditions: higher = more signal;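 further: score merges spot fluorescence near 667 nm with spot signal-to-noise ratio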
[18] = system: Noggin (protein binding on small-molecule microarray); assay: Noggin binders on small-molecule microarray, primary screen, biochemical, 635/667 nm fluorescence (AID 1095); conditions: 635 nm fluorescence, higher = more signal;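 further: score merges 667 nm feature fluorescence with signal to noise over triplicate slides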
[19] = molecular target: Neurogenic locus notch homolog protein 3 (Homo sapiens) (UniProt Q9UM47); assay: NOTCH3 binders on small-molecule microarray, primary screen, biochemical, 635/667 nm fluorescence (AID 1096); conditions: NOTCH3 binding, 635 nm fluorescence, higher = more signal
[20] = small-molecule microarray binders of probe aEGFR, primary screen, biochemical, biotinylated probe, 635/667 nm fluorescence (AID 1097); conditions: higher = more signal;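 further: probe is a biotinylated anti-EGFR antibody binding compounds printed on slides; score combines fluorescence near 667 nm and signal to noise of each spot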

Torsin-1A-interacting protein 2 (Homo sapiens), sequence (Q8NFQ8 whole entry, looked up): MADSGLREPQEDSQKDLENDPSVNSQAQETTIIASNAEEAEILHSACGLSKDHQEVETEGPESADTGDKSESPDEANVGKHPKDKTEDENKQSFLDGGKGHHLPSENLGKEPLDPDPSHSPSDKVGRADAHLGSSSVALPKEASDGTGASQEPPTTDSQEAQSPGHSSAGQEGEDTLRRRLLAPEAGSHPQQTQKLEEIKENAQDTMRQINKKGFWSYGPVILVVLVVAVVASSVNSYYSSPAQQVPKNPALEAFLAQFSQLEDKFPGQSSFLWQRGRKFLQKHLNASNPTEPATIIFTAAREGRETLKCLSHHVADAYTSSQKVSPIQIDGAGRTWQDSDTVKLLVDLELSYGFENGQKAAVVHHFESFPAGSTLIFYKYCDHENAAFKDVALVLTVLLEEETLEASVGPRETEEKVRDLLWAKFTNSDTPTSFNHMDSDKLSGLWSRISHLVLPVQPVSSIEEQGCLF
Neurogenic locus notch homolog protein 3 (Homo sapiens), sequence (Q9UM47 whole entry, looked up): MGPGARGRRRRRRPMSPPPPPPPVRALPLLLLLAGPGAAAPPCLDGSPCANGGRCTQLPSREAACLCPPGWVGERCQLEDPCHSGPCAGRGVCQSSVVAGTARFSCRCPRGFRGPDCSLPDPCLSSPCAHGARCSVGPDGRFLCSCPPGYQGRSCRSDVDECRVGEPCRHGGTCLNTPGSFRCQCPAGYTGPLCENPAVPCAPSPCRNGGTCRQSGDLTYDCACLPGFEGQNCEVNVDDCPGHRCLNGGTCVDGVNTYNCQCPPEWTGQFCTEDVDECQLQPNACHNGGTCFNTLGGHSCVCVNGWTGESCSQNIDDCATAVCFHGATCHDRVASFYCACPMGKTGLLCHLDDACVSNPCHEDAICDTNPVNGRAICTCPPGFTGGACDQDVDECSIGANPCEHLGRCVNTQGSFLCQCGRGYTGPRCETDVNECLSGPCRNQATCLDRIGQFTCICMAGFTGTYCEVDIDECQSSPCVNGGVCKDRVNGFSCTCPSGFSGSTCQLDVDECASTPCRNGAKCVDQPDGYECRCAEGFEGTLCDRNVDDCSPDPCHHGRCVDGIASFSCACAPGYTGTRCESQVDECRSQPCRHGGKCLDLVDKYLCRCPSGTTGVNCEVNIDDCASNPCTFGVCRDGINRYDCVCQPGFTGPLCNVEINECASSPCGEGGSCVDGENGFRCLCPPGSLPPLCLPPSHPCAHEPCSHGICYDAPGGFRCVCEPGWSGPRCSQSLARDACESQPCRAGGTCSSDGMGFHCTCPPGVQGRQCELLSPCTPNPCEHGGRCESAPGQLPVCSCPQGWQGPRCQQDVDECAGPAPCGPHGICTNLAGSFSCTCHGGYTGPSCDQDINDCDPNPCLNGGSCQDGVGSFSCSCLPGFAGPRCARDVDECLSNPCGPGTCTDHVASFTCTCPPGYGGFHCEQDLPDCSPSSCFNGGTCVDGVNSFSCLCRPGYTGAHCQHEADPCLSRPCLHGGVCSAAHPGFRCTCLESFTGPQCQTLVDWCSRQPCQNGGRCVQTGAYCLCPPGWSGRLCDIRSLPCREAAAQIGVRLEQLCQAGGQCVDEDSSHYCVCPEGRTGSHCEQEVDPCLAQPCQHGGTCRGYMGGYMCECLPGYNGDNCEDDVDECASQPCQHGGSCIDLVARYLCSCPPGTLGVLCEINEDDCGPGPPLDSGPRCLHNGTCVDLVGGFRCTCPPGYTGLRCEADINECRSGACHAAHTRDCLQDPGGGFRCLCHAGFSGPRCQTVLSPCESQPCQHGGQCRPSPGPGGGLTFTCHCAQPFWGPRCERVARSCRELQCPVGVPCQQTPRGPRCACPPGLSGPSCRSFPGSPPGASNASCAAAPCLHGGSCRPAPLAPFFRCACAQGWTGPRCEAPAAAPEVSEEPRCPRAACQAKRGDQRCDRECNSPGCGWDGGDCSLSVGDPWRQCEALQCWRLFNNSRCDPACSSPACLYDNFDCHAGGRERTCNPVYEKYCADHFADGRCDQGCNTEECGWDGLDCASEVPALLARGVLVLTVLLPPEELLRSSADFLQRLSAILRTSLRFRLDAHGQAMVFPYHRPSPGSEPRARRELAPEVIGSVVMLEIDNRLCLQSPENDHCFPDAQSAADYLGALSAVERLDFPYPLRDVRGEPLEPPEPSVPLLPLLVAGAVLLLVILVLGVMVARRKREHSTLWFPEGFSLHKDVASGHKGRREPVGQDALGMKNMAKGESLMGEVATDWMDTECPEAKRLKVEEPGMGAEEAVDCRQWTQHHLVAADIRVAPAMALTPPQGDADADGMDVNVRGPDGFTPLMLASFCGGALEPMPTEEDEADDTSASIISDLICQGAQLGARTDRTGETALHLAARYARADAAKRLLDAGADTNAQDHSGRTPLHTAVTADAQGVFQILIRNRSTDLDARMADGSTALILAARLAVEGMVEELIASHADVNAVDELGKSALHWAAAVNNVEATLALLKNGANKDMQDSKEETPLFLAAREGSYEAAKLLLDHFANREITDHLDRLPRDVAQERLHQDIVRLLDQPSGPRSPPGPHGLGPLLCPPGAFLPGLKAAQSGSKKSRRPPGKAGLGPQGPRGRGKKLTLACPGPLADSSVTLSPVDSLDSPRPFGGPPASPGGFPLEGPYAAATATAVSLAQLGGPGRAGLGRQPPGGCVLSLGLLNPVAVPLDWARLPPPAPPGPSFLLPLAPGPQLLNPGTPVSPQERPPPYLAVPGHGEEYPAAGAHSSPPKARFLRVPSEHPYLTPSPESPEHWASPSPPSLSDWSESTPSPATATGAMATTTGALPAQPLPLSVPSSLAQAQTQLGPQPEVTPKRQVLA
Pro-neuregulin-1, membrane-bound isoform (Homo sapiens), sequence (Q02297 whole entry, looked up, the tested form may be a part, canonical isoform): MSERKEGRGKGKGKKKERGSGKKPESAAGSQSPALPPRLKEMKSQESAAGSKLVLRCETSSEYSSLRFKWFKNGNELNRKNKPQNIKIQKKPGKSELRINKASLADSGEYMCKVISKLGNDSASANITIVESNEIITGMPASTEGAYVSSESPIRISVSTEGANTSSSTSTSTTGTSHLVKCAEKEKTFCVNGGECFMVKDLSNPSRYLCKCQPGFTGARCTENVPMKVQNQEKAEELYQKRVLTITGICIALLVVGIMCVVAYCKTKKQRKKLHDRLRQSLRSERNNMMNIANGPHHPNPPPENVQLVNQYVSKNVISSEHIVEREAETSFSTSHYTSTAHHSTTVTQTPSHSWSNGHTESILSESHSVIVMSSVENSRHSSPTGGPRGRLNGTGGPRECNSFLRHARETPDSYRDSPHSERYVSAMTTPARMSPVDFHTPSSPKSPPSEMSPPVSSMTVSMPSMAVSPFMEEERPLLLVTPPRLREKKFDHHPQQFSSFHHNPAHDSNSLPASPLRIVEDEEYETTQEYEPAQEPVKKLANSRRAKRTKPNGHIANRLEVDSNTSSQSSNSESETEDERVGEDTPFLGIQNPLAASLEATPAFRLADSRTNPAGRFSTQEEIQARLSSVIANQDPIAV

SMILES | composite z-score [1] | composite z-score [2] | composite z-score [3] | composite z-score [4] | composite z-score [5] | composite z-score [6] | composite z-score [7] | z-score [8] | composite z-score [9] | composite z-score [10] | composite z-score [11] | z-score [12] | z-score [13] | z-score [14] | composite z-score [15] | z-score [16] | composite z-score [17] | composite z-score [18] | composite z-score [19] | composite z-score [20]
C=CCNC(=O)[C@H]1[C@@H]2C(=O)O[C@@H](c3ccccc3)[C@@H](c3ccccc3)N2[C@@H](c2ccccc2OCCO)[C@]12C(=O)N(C(=O)OCCOC)c1ccc(C#CCCO)cc12 | 1.61 | 1.31 | 0.0603 | 0.853 | 0.83 | 0.79 | 1.11 | -4.05 (inactive) | 1.24 | 0.511 | 1.43 | 0.827 (inactive) | -3.06 (inactive) | 3.43 (inactive) | 1.36 | 1.68 (inactive) | 0.994 | 1.59 | 1.12 | 0.596
C#CCOc1ccc(C[C@H]2C(=O)O[C@H](Cc3ccccc3)[C@H](/C=C/C3CC3)N2CC#C)cc1 | 0.372 | 0.259 | -0.14 | -0.118 | -0.487 | -0.13 | 0.141 | -4.41 (inactive) | -0.652 | -0.0074 | -0.746 | 1.35 (inactive) | -0.795 (inactive) | 0.519 (inactive) | 0.408 | 2.04 (inactive) | -0.139 | -0.493 | -1.74 | -0.206
CC(C)(C)OC(=O)CC[C@@]12N=C(c3ccc(OCCCO)cc3)O[C@@H]1c1ccccc1N(Cc1ccccc1)C2=O | 0.96 | 0.842 | -0.0481 | -0.422 | 0.246 | 0.778 | 1.21 | -3.31 (inactive) | 0.439 | -0.0645 | 1.32 | 0.0492 (inactive) | -1.2 (inactive) | 3.98 (inactive) | 3.26 | 1.55 (inactive) | 0.0622 | 0.753 | 1.05 | -0.0497
CC(C)C[C@@H]1NC(=O)[C@H]2C[C@@H](C(=O)NCCCC[N+](C)(C)C)[C@@H](c3cccc(OCCO)c3)N2C1=O | -0.746 | 1.9 | -0.138 | 0.253 | -0.942 | 1.95 | 1.43 | 0.683 (inactive) | -0.233 | -0.717 | 0.617 | -0.276 (inactive) | -0.262 (inactive) | -2.33 (inactive) | 3.37 | 0.395 (inactive) | -0.348 | 1.21 | 1.03 | 0.009
NCCCCCNC(=O)[C@H]1C[C@H]2C(=O)NCC(=O)N2[C@H]1c1ccc(O)cc1 | -0.136 | 2.22 | -0.113 | 0.847 | 0.775 | 1.3 | 1.22 | 1.51 (inactive) | 0.106 | 0.154 | 1.55 | 0.535 (inactive) | -1.08 (inactive) | 1.11 (inactive) | 2.16 | 1.1 (inactive) | -0.0424 | 1.86 | 0.906 | 0.186
O=C(NCC(F)(F)F)[C@@H]1c2ccccc2C(=O)N(C2Cc3ccccc3C2)[C@H]1c1ccc(CO)cc1 | 0.833 | -0.67 | -0.0487 | -0.514 | -0.98 | -0.0643 | 0.0014 | -0.827 (inactive) | -0.187 | -0.353 | -0.236 | -0.62 (inactive) | -1.06 (inactive) | -0.501 (inactive) | 0.492 | 2.12 (inactive) | 0.107 | -1.29 | -0.844 | -0.129
C=CCC1(CC=C)C[C@H]2CO[C@H](c3ccc(OC)cc3)N2C1=O | 0.79 | 0.533 | -0.107 | 0.201 | -0.412 | 0.0973 | 0.523 | -0.465 (inactive) | 0.132 | -0.0994 | -0.109 | -0.137 (inactive) | -2.77 (inactive) | -0.484 (inactive) | 0.288 | 2 (inactive) | 0.109 | 0.377 | -0.638 | -0.0204
[N-]=[N+]=NCc1ccccc1C[C@@]1(C(=O)NCc2ccccc2)N=C(c2ccc(OCCCO)cc2)O[C@@H]1c1ccccc1 | 1.16 | 0.997 | 0.0336 | 0.422 | 0.853 | 0.457 | 0.856 | -3.28 (inactive) | 0.551 | -0.191 | 0.475 | 1.06 (inactive) | 0.393 (inactive) | 32.7 (active) | 1.82 | 2.1 (inactive) | 0.247 | -0.41 | -0.0209 | 0.0139
CCCCCN1CC=CC23O[C@@H]4/C=C\CCC(C)OC(=O)C4[C@H]2C(=O)N(CCCO)[C@@H]3C1=O (stereo not given in full) | 0.499 | 2.09 | -0.128 | -1.37 | -1.28 | 1.57 | 1.15 | 0.356 (inactive) | -0.61 | -0.261 | -0.418 | -1.3 (inactive) | -1.58 (inactive) | -0.544 (inactive) | 0.818 | 1.77 (inactive) | -0.441 | -1.44 | -1.17 | -0.262
[N-]=[N+]=NCc1ccccc1C[C@@]1(C(=O)O)N=C(c2ccc(OCCCO)cc2)O[C@@H]1c1ccccc1 | 0.673 | -0.231 | -0.134 | -0.927 | -0.0526 | 1.86 | 0.754 | -1.08 (inactive) | 0.0724 | -0.226 | 0.244 | -0.921 (inactive) | -1.23 (inactive) | -1.22 (inactive) | 2.45 | 0.41 (inactive) | 0.0424 | -0.811 | -0.364 | -0.221
